Hits are enriched below; roughly 2.1% of the tested compounds scored in any of these assays.
ugtP null kill: growth inhibition of ugtP-null S. aureus, primary screen, RN4220 ugtP deletion, OD600; 0.54% of 330,000 active; growth inhibition, % (no concentration beside the values); AID 1259309, 2017; 16 h; in the data active means growth inhibition above about 68%;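 further: plate controls were untreated wells for no effect and antibiotic for full effect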
CCHFV vOTU inh: CCHFV vOTU protease inhibitors, primary screen, biochemical, Pep-AMC substrate, fluorescence | Crimean-Congo hemorrhagic fever virus L polyprotein viral ovarian tumor (vOTU) protease … | inhibition, % at 11.5 µM | 0.55% of 370,000 active; in the data active means inhibition above about 30%; further: 0% = vehicle wells with enzyme and 100% = no enzyme wells
PfHsp40 rescue: rescue of yeast from PfHsp40 toxicity, primary screen, S. cerevisiae, ATP luminescence | 0.68% of 340,000 active | S. cerevisiae expressing PfHsp40, growth rescue | growth rescue, % at 12.5 µM; in the data active means growth rescue above about 28%, passing the limit was not always enough; inconclusive means no clear call, values can overlap the other calls;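 further: yeast W303a lacking pdr1 and pdr3 grown in galactose medium; growth measured after three days at 30 °C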
RN4220 kill: growth inhibition of S. aureus RN4220, primary screen, OD600; 16 h; inhibition, % (no concentration beside the values); 0.33% of 330,000 active; AID 1259311, 2017; in the data active means inhibition above about 85%;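 further: plate controls were untreated cells for no effect and reference antibiotic for full effect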
PrPC TRFRET: inhibitors of human cell surface prion protein PrPC, primary screen, cell-based, TR-FRET | inhibition, % at 13.8 µM | TR-FRET read-out | AID 720596, 2013 | 0.43% of 370,000 active; in the data active means inhibition above about 24%; further: 0% = median of the test wells and 100% = reference compound wells
PrP 5UTR inh: inhibition of PrP 5' UTR reporter expression | cell-based PrP 5' UTR mRNA reporter, plate reader | inhibition, % (test concentration not listed) | 0.35% of 340,000 active | AID 488862, 2010; in the data active means inhibition above about 52%; further: 0 = median of the neutral control wells
PrP UTR cherry: prion 5' UTR mRNA inhibition, cherry-pick retest. shares compounds with PrP 5UTR inh. cell-based prion protein 5' UTR reporter, plate reader. inhibition, % at 2.5 µM. 48% of 1,100 active. AID 504592, 2011; in the data active means inhibition above about 54%; inconclusive means no clear call, values can overlap the other calls
Starred values were filed as active, the others as inactive.

Results for O=C(N/N=C/c1cc2c(cc1Br)OCO2)c1cccnc1 ?
CCHFV vOTU inh: -3; PfHsp40 rescue: -1; PrPC TRFRET: -8; PrP 5UTR inh: 62*; PrP UTR cherry: -14

How did Brc1ccc(Oc2ccc(Br)cc2Br)c(Br)c1 do in these assays?
ugtP null kill: -13; CCHFV vOTU inh: 1; PfHsp40 rescue: 0; RN4220 kill: -4; PrPC TRFRET: -1; PrP 5UTR inh: -17

What do the screens show for `COc1ccc(C2=Nn3c(nnc3-c3ccccc3OC)SC2)cc1OC1CCOC1` (stereo not drawn)?
ugtP null kill: -17; CCHFV vOTU inh: 12; PfHsp40 rescue: 0; RN4220 kill: -1; PrPC TRFRET: 12; PrP 5UTR inh: 81*; PrP UTR cherry: 83*

Results for CCOC(=O)/C(=N\Nc1ccccc1)N1CC1 ?
CCHFV vOTU inh: 6; PfHsp40 rescue: -1; PrPC TRFRET: 6; PrP 5UTR inh: -38

Results for CCCCN(C(=O)c1ccc(Cl)cc1)C1CC2CCC(C1)N2C (stereo not drawn) ?
ugtP null kill: 12; CCHFV vOTU inh: -1; PfHsp40 rescue: -1; RN4220 kill: 4; PrPC TRFRET: -1; PrP 5UTR inh: 72*; PrP UTR cherry: -14

How did CCN1C(=O)N[C@@H](CCc2ccccc2)[C@H](C(C)=O)[C@H]1C do in these assays?
CCHFV vOTU inh: 2; PfHsp40 rescue: -3; PrPC TRFRET: -3; PrP 5UTR inh: 66*; PrP UTR cherry: -26

What do the screens show for `O=C(Nc1cccc(-c2ccc(N3CCCCC3)nn2)c1)C(F)(F)F`?
ugtP null kill: 3; CCHFV vOTU inh: -7; PfHsp40 rescue: 0; RN4220 kill: 6; PrPC TRFRET: 6; PrP 5UTR inh: 75*; PrP UTR cherry: 68*

What do the screens show for `COc1ccc2nc(N3CCCCC3)c(/C=C3\SC(=S)NC3=O)cc2c1`?
ugtP null kill: 73; CCHFV vOTU inh: 5; PfHsp40 rescue: 1; RN4220 kill: 77; PrPC TRFRET: -8; PrP 5UTR inh: -15

Results for N#CC1(Nc2ccc(S(N)(=O)=O)cc2)CCCC1 ?
CCHFV vOTU inh: 16; PfHsp40 rescue: -2; PrPC TRFRET: 9; PrP 5UTR inh: 74*; PrP UTR cherry: -13

Results for CCNC(=O)OCCC12CC3CC(CC(C3)C1)C2 ?
ugtP null kill: 8; CCHFV vOTU inh: 9; PfHsp40 rescue: 1; RN4220 kill: 6; PrPC TRFRET: 6; PrP 5UTR inh: -12

What do the screens show for `COC(=O)c1ccc(C(NC(=O)OCc2ccccc2)C(C)=CC(C)C(=O)NCc2ccc(OC)c(OC)c2)cc1` (stereo not drawn)?
ugtP null kill: 1; RN4220 kill: 2

What do the screens show for `O=C1c2ccccc2S(=O)(=O)N1Cc1nc2ccccc2s1`?
ugtP null kill: 17; CCHFV vOTU inh: -3; PfHsp40 rescue: 1; RN4220 kill: 7; PrPC TRFRET: 1; PrP 5UTR inh: 70*; PrP UTR cherry: inconclusive

What do the screens show for `O=C(O)c1cccc(N/N=C/c2cccs2)c1`?
CCHFV vOTU inh: 14; PfHsp40 rescue: 0; PrPC TRFRET: 2; PrP 5UTR inh: 65*; PrP UTR cherry: 63*

Results for COc1cccc(NC(=O)CN(C)C(=O)c2cc3c(s2)CCCC3)c1 ?
ugtP null kill: -2; CCHFV vOTU inh: 12; PfHsp40 rescue: -1; RN4220 kill: 0; PrPC TRFRET: 16; PrP 5UTR inh: -14

Results for COc1ccccc1-c1nnc2n1N=C(c1ccc(O)c(O)c1)CS2 ?
ugtP null kill: -9; PfHsp40 rescue: 0; RN4220 kill: 5; PrP 5UTR inh: 61*; PrP UTR cherry: 90*

Results for COc1ccc(NC(=O)Nc2cccc3c2OC(CN(C)C(=O)NC(C)C)C(C)CN(C(C)CO)C3=O)cc1 (stereo not drawn) ?
ugtP null kill: 3; RN4220 kill: 4

Results for CC(C)C[C@@]12C(=O)N(c3cccc(F)c3)C(=O)N1C(c1ccc(F)cc1)C1C(=O)N(C3CCCCC3)C(=O)C12 (stereo partly drawn) ?
ugtP null kill: -12; RN4220 kill: -3

How did CCN(CC)C(=O)c1[nH]cnc1C(=O)NC(CC(C)C)C(=O)OC(C)(C)C (stereo not drawn) do in these assays?
ugtP null kill: 0; RN4220 kill: 9

What do the screens show for `COC(=O)c1cccc(NC(=O)/C=C/c2ccc3c(c2)OCO3)c1`?
ugtP null kill: 4; CCHFV vOTU inh: 16; PfHsp40 rescue: 17; RN4220 kill: 4; PrPC TRFRET: 20; PrP 5UTR inh: 65*; PrP UTR cherry: 25

What do the screens show for `O=C1c2ccccc2C(=O)c2c1ccc(O)c2O`?
CCHFV vOTU inh: 9; PfHsp40 rescue: 17; PrPC TRFRET: -46; PrP 5UTR inh: -3

What do the screens show for `COC(=O)C1=C(c2cccc3c2S(=O)(=O)c2ccccc2-3)CC2CCC1N2C(=O)N1CCc2cc(OC)c(OC)cc2C1` (stereo not drawn)?
ugtP null kill: 15; RN4220 kill: 0

How did Fc1cccc(CCN2C(=S)NCC2Cc2ccccc2)c1 (stereo not drawn) do in these assays?
ugtP null kill: 8; RN4220 kill: 5

What do the screens show for `COc1ccc(C(C#N)=C2C=CC(=NO)C(C)=C2Cl)cc1`?
CCHFV vOTU inh: -7; PfHsp40 rescue: -1; PrPC TRFRET: 1; PrP 5UTR inh: 71*; PrP UTR cherry: -35

Results for COC(=O)Oc1ccc(C=NNC(=O)CSCc2ccccc2Br)cc1OC ?
ugtP null kill: 0; RN4220 kill: -4

Results for COCCCN=C1NN=C(c2cc(C)n(Cc3ccco3)c2C)CS1 ?
ugtP null kill: -3; CCHFV vOTU inh: 10; PfHsp40 rescue: -1; RN4220 kill: 2; PrPC TRFRET: 2; PrP 5UTR inh: 68*; PrP UTR cherry: 82*

What do the screens show for `N#CCCN(C(=O)COC(=O)CCc1ccccc1)c1ccccc1`?
CCHFV vOTU inh: 6; PfHsp40 rescue: -3; PrPC TRFRET: -6; PrP 5UTR inh: -16

What do the screens show for `O=C(CC1CC=CCCC(Cc2ccc(F)cc2)C(=O)OCC(Cc2ccccc2)NC1=O)NCCO` (stereo not drawn)?
ugtP null kill: 3; RN4220 kill: 6

How did Cc1ccnc(NC(=O)c2cc3ccccc3o2)c1 do in these assays?
ugtP null kill: 5; CCHFV vOTU inh: -10; PfHsp40 rescue: -1; RN4220 kill: 1; PrPC TRFRET: 0; PrP 5UTR inh: 58*; PrP UTR cherry: inconclusive

Screens from PubChem BioAssay.
